# Data reported in the OligoGym collection.
# Molecular target: DPRX
# Assay: pooled miR-30 sensor sort-seq; sequence = guide strand
# Settings: shRNA
# Note: reference of the scale not given here.
row,Sequence,sensor-assay potency score (higher = more potent)
1,TGCTTCTTAGTGAACATGGTTC,-0.891
2,TATATATTAGGATCTCGGCAGC,-0.886
3,TTTTTGATGAATATGCTTGCAT,0.217
4,TCTTAGTGAACATGGTTCGTTT,-0.457
5,TAGTGTGTCTGCATTTCTCAGG,-0.247
6,TTGGGGTACAGGATGAGCTGGA,0.271
7,TCGATGACCCGTGTACACCAGG,-1.09
8,TTGCTTCTTAGTGAACATGGTT,-0.403
9,TTCTTAGTGAACATGGTTCGTT,0.0305
10,TTTCCTGTGTGAATGCATCTGG,0.364
11,TTTTGATGAATATGCTTGCATT,-1.14

# Molecular target: DQX1
# Assay: as above
# Settings: shRNA
row,Sequence,sensor-assay potency score (higher = more potent)
1,TATAAAGGCTTCATACACCTGG,0.178
2,TTCAGCAGCTCATAGTAGCGGG,-0.681
3,AACACTAGCACATCTCCTGGAA,0.212
4,TTCTGATAGTATGACACCCAGA,-1.09
5,TTTAGTAGTAACACCAGGGAGC,-0.54
6,TTGCTCGCAATCGTCTTGCCTC,-0.154
7,TTTTAGTAGTAACACCAGGGAG,-0.895
8,TTCTGGAGCAGGCTGGTCCAGG,-1.18
9,TGAGTGACCACAACCTTTCGGG,0.181
10,TTGAATCTCAGAAACAATGGAA,0.304
11,TAGGATTGTAAACACTTCGGAG,-0.968
12,TAGTATGACACCCAGATCTGAC,-0.721

# Molecular target: DSPP
# Assay: as above
# Settings: shRNA
row,Sequence,sensor-assay potency score (higher = more potent)
1,TTCACTGCTATCACTGCTGTTG,-0.29
2,TGTACTGACACATTTGATCTTG,0.307
3,TTCACTTGTATTACCCTCGTTT,0.22
4,TACTTGAGGTCCATCTTCTTGG,-0.264
5,TTTATCCTCTTTACCTTCGTTG,-0.331
6,TTCTCTATGGTTGAGCTTCTGG,-0.413
7,TTGCTGCTGTCTGACTTGCTGT,-1.02
8,TTGTGTCTTGACATTGCCTTTG,-0.762
9,TCTATCACCTTCATGCACCAGG,0.183
10,TTACTGTCACTATCACTGCTGT,-0.164
11,TATTCTTATCAGTATTTCCATT,-0.803
12,TATGTAGAAAAACTCTTCCCTC,-0.0837
13,TTTGCTTTCTCTATGGTTGAGC,0.0105
14,TACTATCTGAATTTTGACCTAT,0.43
15,TTTCTCTTGCTGTTGATCTGAG,-0.329
16,TTGCTATCACTGCTGTTGCTGC,-0.741
17,TATCACTGTCATCATCTTCTGC,-0.312
